Results reported in the supplement of paper PMC10849652.
The full data set covers some 7,900 targets. This sample favours those with a hit. About 0.6% of all pairs of compound and target were hits.

Compound: C[C@@H]1COCCN1C2=NC(=NC(=C2)C3(CC3)S(=O)(=O)C)C4=C5C=CNC5=CC=C4
Assay: log2 fold change, soluble protein after heating vs DMSO (PISA); higher = thermal stabilisation; K562 cells, 10 uM, 30 min; active = over 0.2 and 3.5 SD of the protein, either way, in both replicates (recomputed)
Outline: (§1)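 K562 cells at 2×10^6 cells/mL were exposed to 10 μM compound for 30 min, then aliquots were heated for 3 min across 48°C-58°C, pooled, and extracted in PBS containing 0.5% NP-40 at 4°C. The supernatant after 21,000xg for 90 min was taken as soluble protein and measured by TMTpro 16plex LC-MS/MS with channel sums equalised. Thermal stability is reported relative to control samples, with values from duplicates. Fold changes are given on a log2 scale.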

Sequence of UniProt P98170 (P98170 whole entry, looked up): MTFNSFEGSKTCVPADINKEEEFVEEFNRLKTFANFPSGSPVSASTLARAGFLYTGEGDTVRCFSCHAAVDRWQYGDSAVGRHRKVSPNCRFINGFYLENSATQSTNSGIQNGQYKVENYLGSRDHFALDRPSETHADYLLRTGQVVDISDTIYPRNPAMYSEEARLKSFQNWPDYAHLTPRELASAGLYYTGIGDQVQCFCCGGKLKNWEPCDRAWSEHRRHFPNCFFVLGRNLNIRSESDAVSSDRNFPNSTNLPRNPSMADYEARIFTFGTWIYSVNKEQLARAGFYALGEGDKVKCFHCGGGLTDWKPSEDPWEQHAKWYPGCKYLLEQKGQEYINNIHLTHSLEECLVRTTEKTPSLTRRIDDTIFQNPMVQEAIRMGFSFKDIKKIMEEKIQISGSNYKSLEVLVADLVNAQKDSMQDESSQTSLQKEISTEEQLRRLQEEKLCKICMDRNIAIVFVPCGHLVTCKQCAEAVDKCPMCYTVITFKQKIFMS
Sequence of UniProt O00124 (O00124 whole entry, looked up): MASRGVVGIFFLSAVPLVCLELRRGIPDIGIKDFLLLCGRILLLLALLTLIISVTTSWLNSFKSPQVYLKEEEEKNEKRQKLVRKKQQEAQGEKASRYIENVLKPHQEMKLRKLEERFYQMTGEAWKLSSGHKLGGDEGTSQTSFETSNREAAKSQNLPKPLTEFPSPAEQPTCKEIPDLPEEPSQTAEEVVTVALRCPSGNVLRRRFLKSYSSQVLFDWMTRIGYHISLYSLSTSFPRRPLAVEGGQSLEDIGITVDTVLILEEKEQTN
Sequence of UniProt P61960 (P61960 whole entry, looked up): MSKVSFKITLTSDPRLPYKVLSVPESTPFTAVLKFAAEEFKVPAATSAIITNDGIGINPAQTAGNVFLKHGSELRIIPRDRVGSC
Sequence of UniProt O95857 (O95857 whole entry, looked up): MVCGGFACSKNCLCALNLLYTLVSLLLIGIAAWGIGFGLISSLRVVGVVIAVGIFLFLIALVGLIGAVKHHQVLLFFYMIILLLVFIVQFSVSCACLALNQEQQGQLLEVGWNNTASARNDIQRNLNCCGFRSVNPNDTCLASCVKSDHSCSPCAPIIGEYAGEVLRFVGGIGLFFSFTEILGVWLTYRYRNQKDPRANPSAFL
Sequence of UniProt Q502W6 (Q502W6 whole entry, looked up): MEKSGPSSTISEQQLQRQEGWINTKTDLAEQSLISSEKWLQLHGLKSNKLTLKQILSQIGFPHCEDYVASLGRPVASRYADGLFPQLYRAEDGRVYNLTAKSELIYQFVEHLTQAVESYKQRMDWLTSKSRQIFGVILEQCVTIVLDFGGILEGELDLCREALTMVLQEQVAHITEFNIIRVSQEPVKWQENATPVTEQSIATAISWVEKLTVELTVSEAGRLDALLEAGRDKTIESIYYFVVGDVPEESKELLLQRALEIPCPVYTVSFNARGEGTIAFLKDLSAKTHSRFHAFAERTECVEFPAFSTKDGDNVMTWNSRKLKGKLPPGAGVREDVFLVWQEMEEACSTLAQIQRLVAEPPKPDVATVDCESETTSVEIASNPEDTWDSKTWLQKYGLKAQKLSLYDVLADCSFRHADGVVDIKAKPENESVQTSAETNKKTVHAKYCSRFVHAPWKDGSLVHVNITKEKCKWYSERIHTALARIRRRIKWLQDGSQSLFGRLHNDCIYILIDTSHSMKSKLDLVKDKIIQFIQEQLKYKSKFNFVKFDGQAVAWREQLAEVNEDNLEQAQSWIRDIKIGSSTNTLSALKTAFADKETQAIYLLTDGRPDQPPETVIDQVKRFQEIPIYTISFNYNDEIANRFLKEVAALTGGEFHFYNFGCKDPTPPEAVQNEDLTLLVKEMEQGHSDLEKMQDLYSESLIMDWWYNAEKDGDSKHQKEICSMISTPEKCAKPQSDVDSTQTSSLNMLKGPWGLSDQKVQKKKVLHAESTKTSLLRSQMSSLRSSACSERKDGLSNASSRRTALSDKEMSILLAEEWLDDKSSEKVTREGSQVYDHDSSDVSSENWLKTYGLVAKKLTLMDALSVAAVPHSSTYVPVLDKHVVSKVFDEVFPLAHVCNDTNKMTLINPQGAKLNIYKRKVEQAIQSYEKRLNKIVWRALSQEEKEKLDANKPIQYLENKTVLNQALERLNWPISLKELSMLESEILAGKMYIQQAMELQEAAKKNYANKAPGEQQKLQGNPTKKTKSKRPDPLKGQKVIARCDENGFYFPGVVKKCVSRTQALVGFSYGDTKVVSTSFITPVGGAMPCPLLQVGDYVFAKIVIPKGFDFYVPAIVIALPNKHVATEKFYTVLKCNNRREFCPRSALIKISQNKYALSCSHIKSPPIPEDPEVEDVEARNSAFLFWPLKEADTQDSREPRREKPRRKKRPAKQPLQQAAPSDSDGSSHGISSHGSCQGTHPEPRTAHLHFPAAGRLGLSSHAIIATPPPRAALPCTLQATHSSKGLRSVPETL
Sequence of UniProt Q9BZM6 (Q9BZM6 whole entry, looked up): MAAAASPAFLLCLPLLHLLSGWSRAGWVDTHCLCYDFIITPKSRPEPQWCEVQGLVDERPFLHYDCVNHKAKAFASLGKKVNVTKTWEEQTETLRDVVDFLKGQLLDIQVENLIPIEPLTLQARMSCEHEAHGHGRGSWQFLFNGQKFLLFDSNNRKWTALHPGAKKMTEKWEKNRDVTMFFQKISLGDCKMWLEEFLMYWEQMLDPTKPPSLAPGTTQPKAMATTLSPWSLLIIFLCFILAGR
Sequence of UniProt Q15906 (Q15906 whole entry, looked up): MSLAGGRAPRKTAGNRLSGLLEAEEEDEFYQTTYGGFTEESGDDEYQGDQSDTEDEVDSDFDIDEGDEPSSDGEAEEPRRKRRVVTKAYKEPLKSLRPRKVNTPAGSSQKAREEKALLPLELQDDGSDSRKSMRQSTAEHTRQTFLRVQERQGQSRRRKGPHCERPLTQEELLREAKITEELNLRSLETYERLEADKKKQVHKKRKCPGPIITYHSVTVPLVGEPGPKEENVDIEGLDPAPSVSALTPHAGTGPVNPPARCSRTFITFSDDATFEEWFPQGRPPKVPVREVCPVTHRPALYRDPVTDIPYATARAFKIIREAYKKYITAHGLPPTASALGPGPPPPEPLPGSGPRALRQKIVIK
Sequence of UniProt Q8N2K1 (Q8N2K1 whole entry, looked up): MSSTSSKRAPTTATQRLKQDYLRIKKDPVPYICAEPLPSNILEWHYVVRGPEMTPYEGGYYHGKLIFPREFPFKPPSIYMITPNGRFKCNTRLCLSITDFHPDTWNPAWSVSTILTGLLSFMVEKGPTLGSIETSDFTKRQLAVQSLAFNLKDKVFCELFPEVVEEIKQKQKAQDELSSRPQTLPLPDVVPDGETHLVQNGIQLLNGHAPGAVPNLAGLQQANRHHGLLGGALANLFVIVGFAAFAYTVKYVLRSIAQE
Sequence of UniProt Q9C035 (Q9C035 whole entry, looked up): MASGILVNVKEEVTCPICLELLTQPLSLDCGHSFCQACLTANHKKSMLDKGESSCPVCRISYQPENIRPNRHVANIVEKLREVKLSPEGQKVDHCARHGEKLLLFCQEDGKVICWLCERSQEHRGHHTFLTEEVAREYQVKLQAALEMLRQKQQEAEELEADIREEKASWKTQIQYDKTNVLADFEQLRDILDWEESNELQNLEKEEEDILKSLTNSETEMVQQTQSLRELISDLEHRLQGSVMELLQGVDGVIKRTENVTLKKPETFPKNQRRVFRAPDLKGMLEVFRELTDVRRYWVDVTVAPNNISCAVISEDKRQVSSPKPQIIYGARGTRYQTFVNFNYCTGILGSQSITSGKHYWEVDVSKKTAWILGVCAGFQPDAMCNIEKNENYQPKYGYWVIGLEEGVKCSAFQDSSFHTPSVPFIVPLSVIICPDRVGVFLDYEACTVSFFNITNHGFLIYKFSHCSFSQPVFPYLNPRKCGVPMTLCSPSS
Sequence of UniProt Q5VZI3 (Q5VZI3 whole entry, looked up): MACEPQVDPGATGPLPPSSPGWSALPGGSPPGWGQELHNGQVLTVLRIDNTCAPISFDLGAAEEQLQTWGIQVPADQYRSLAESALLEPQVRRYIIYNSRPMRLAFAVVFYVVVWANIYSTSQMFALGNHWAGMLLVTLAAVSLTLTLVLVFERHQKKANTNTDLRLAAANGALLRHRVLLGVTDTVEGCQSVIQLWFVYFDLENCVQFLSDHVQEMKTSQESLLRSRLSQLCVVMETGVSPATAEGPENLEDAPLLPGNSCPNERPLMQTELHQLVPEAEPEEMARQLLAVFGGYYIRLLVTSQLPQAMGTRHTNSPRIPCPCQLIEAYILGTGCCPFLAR
Sequence of UniProt Q8IWA0 (Q8IWA0 whole entry, looked up): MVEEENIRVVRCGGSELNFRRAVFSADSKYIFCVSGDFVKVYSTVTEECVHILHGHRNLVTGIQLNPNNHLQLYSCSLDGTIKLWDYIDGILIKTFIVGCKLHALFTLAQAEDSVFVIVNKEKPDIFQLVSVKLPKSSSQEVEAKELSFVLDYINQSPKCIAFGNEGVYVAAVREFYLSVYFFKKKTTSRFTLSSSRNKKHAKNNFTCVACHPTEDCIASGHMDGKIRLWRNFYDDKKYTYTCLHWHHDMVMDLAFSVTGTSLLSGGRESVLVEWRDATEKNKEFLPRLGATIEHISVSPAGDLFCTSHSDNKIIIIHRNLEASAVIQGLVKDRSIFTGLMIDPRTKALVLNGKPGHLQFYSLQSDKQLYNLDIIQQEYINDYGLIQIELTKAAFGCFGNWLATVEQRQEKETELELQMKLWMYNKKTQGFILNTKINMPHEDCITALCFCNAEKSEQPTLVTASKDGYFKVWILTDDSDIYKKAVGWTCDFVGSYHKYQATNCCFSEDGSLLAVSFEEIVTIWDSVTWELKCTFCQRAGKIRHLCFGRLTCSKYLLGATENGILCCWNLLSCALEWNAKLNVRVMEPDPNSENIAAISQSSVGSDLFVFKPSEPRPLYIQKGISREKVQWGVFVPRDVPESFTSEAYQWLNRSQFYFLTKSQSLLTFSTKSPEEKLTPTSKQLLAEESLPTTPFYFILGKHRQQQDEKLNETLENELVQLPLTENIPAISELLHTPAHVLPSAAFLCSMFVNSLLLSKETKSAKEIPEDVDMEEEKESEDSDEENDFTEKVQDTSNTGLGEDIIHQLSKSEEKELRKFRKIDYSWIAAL

log2 fold change, inactive:
TOM1 (UniProt O60784) -0.05
TMEM268 isoform 3 (UniProt Q5VZI3) -0.308
WDR4 isoform 3 (UniProt P57081) 0.125
TMEM104 (UniProt Q8NE00) 0.012
VDAC1 (UniProt C9JI87) -0.195
TXNRD1 isoform 7 (UniProt Q16881) -0.026
UBE2J2 isoform 3 (UniProt Q8N2K1) -0.076
VPS72 isoform 2 (UniProt Q15906) 0.093
WDR75 (UniProt Q8IWA0) -0.03
UBXN8 (UniProt O00124) -0.094
TSPAN13 (UniProt O95857) 0.4
UFM1 isoform 2 (UniProt P61960) -0.065
WARS1 (UniProt G3V5U1) -0.282
UTP20 (UniProt O75691) -0.379
XAB2 (UniProt Q9HCS7) -0.223
WARS1 (UniProt G3V227) -0.024
WARS1 (UniProt G3V339) -0.123
VWA3B isoform 6 (UniProt Q502W6) 0.074
XIAP (UniProt P98170) 0.092
TMEM219 (UniProt Q86XT9) -0.036
TRIM5 (UniProt Q9C035) 0.037
ULBP1 (UniProt Q9BZM6) 0.192

Compound: C[C@H](C1=CC=C(C=C1)C(=O)NC2=C3C=CNC3=NC=C2)N
Assay: as above
Outline: as §1

log2 fold change, inactive:
TMEM268 isoform 3 (UniProt Q5VZI3) -0.078
VKORC1 (UniProt Q9BQB6) -0.032
UNC119B (UniProt A6NIH7) 0.039
UBE2D1 (UniProt P51668) -0.004
TMEM104 (UniProt Q8NE00) 0.009
VDAC1 (UniProt C9JI87) 0.275
TMEM8A (UniProt Q9HCN3) 0.049
UBE2J2 isoform 3 (UniProt Q8N2K1) -0.365
TVP23C (UniProt Q96ET8) 0.03
VPS72 isoform 2 (UniProt Q15906) 0.196
WDR75 (UniProt Q8IWA0) 0.185
UBXN8 (UniProt O00124) 0.161
TXNL4B (UniProt Q9NX01) 0.008
TSPAN13 (UniProt O95857) -0.17
UBIAD1 (UniProt Q9Y5Z9) 0.001
UFM1 isoform 2 (UniProt P61960) -0.157
TRIM44 (UniProt Q96DX7) -0.059
TUBA4A (UniProt C9JJQ8) -0.159
WARS1 (UniProt G3V227) 0.147
VWA3B isoform 6 (UniProt Q502W6) 0.045
TRIM23 (UniProt P36406) -0.122
XIAP (UniProt P98170) -0.09
TMEM219 (UniProt Q86XT9) 0.114
TRIM5 (UniProt Q9C035) 0.148
ULBP1 (UniProt Q9BZM6) 0.156
